In all, about 53,000 compounds went through this assay and about 900 (1.7%) showed an effect of 50% or more. Shown is part of a subset that was picked to be rich in strong results.
The compounds below were run on Mycobacterium tuberculosis (assay: Cornell - Phenotypic assay to identify agents that inhibit growth of Mycobacterium tuberculosis). Conditions: 10 mM as filed; unlikely as a test dose.
Type: functional
Parameters: scale not given: direction of the effect not stated beside the values

| SMILES | Percent Effect |
| --- | --- |
| CN(C)C[C@@H]1C[C@@H]2CN(C(=O)Cc3cccs3)CC[C@@H]2N1C | -13.85% |
| O=C(O)c1ccc(S(=O)(=O)Nc2c(F)cccc2-n2cccn2)cc1 | 7.087% |
| Cc1cnn(CC2CCCCN2C(=O)c2ccc3nncn3c2)c1 (stereo not given) | -11.21% |
| CCCc1cncnc1N1CCC2(CCC(=O)N(CCOC)C2)CC1 | -26.49% |
| Cc1cc(NC(=O)C(C)C)n(-c2nc(C)c(C)c(=O)[nH]2)n1 | 105.9% |
| COc1ccc(N(C(=O)c2ccccn2)C(C)C)cc1F | 9.62% |
| Cc1noc(NC(=O)c2ccc(Br)cc2)n1 | 106.9% |
| CC(C)CCc1n[nH]c(C(=O)O)c1Cl | -0.9753% |
| CCc1ccc2c(C3CN(C(C)=O)C3)ncn2c1 | 27.54% |
| CN1CCCC1c1cncc(C(=O)NCCN2CCCCC2)n1 (stereo not given) | 5.104% |
| COCCn1ccc(=O)c(OCC(=O)Nc2cccc(OC)c2)c1C | -5.179% |
| CC1c2ncc(COCC3CC3)n2CCN1C(=O)c1ccn(C)n1 (stereo not given) | 14.69% |
| Cc1cc(=O)n2ncnc2n1CC(O)c1cc(F)ccc1F (stereo not given) | -70.76% |
| Cc1cc(CN2CCN(CC3CC3)[C@@H]3CS(=O)(=O)C[C@@H]32)ccc1F | -1.418% |
| Cl.O=C(Cn1c(-c2ccco2)cc2cccnc21)N1CCCC1 | 60.37% |
| Cc1cc2ccccc2n1CCC(=O)N1CCN(C)CC1C(N)=O (stereo not given) | 81.47% |
| O=C(NCCCN1CCCC1=O)c1nc(-c2ccc3[nH]ccc3c2)no1 | 3.66% |
| Cc1nc(CNCc2cccc(OC34CCCN(CC3)C4)c2)n[nH]1 (stereo not given) | 22.09% |
| COCC[C@]1(O)CCN(Cc2nc(C)cs2)C[C@H]1C | -15.54% |
| CCS(=O)(=O)N1CCCn2cnc(COc3cccnc3)c2C1.O=C(O)C(F)(F)F | 13.68% |
| CCc1noc(C(C)N2CCc3c(ncn3C3CC3)C2)n1 (stereo not given) | -20.08% |
| COc1ccccc1OCC(=O)NS(=O)(=O)c1ccccc1Br | 29.83% |
| Cn1ccc2cc(C(=O)NC3CCOC(C)(C)C3)ccc21 (stereo not given) | 38.28% |
| CCCNC(=O)CNC(=O)c1scnc1C | -19.92% |
| CCc1ccc(CN(C)c2cc(COC)nc3ccnn23)cc1 | 59.92% |

| SMILES | Percent Effect |
| --- | --- |
| CCCn1cc(Cl)c(C(=O)N2C[C@H]3C[C@H](OC)C[C@H]3C2)n1 | 4.304% |
| C=C/C=c1\c(=C/C)oc2c(NCc3ccccc3)ncnc12 | 8.559% |
| CN(C)CC(=O)N1CCC2(CCc3cc(-c4cccnc4)ccc32)CC1.O=C(O)C(F)(F)F.O=C(O)C(F)(F)F | 11.92% |
| Cc1ccc(CSc2nc(N)cc(NCC(=O)N3CCNCC3)n2)cc1 | -47.88% |
| Fc1cccc(NCc2ncc[nH]2)c1 | 35.73% |
| COc1cccc(Cl)c1C(C(=O)O)N1CCC(Cn2cccn2)CC1 (stereo not given) | -18.71% |
| Cc1csc(C2(NCc3csc(C4CC4)n3)CCCC2)n1 | 19.76% |
| CCc1cc(NCCN2CCNC2=O)n2nccc2n1 | -6.964% |
| c1cc(CN2CCCN(c3ccc4cc[nH]c4n3)CC2)ccn1 | -9.703% |
| CN(Cc1ncc[nH]1)c1nc(-c2ccccn2)nc2c1CCNCC2 | 56.27% |
| CC(Cn1ccnc1)NCc1csc2c1CCCC2 (stereo not given) | 52.3% |
| COC(=O)c1ccc(C(=O)NCc2ccc(Br)cc2)cn1 | 95.13% |
| COc1c(C2CCCN2Cc2nc(C3CC3)no2)c(C)nn1C (stereo not given) | -19.26% |
| N#Cc1nccnc1N1CCC(COCc2ccccc2)C1 (stereo not given) | 4.332% |
| CN(C)CCC1CCN(c2cc(N3CCCC3CO)ncn2)CC1 (stereo not given) | -19.44% |
| O=C(c1cccc2ccnn12)N1CCCC1Cn1cccn1 (stereo not given) | 2.312% |
| COC(=O)C(NC(=O)c1ccco1)c1cc(F)ccc1F (stereo not given) | 104.5% |
| CCC(NC(=O)NCC(=O)NC(C)C)c1cc(F)ccc1F (stereo not given) | 5.032% |
| CCOc1cccc2c1OCC(C(=O)NS(=O)(=O)c1ccc(Br)s1)=C2 | -17.73% |
| Cn1cc(C2CCCN2C(=O)c2cn(-c3ccccc3)nn2)cn1 (stereo not given) | -26.03% |
| CCS(=O)(=O)N1CCC2(CC1)CN(c1cccnc1)C(=O)CO2.O=C(O)C(F)(F)F | -1.862% |
| Cc1cc(NC(=O)C(c2cccc(F)c2)N2CCOCC2)sn1 (stereo not given) | -15.26% |
| Cc1cc2c(=O)n3c(nc2s1)CCN(Cc1cnn(C)c1C)CC3.Cl | -41.11% |
| Cc1nc(C)c(C(=O)N2CCc3nnc(C4CCCN4C)n3CC2)s1 (stereo not given) | 53.89% |
| CCOCc1cnc2n1CCN(C(=O)c1ccccc1)C2C (stereo not given) | -22.66% |

| SMILES | Percent Effect |
| --- | --- |
| O=C(O)C(F)(F)F.O=C1CC2(CCN(Cc3ccccn3)C2)CN1c1cncnc1 (stereo not given) | 17.37% |
| CCn1cnnc1CNC(=O)N1CCN(c2cccs2)CC1 | -10.74% |
| CCn1ccc(NS(=O)(=O)c2cccc(COC)c2)n1 | -1.872% |
| Cc1ccc(C)c(S(=O)(=O)NCCNc2ccc(-n3cccc3)nn2)c1 | 29.41% |
| CC(C)CCNc1nc(C(=O)NC2CC2)cs1 | 44.5% |
| Cc1cc(NC(=O)CN2CCN(C3CCCC3)C(=O)C2)nn1C | 12.31% |
| COc1ccc(N2CCC(N3C[C@H](NC(C)=O)[C@@H](C(C)C)C3)CC2)cc1 | 33.6% |
| Cc1ncncc1-c1ccnc(N)n1 | 1.831% |
| CNC(=O)CS(=O)(=O)C1CCN(S(=O)(=O)c2ccccc2Br)CC1 | 7.561% |
| Cl.NC(CC1CCCCC1)c1ccccc1 (stereo not given) | 52.12% |
| CN1CCCC1CCNC(=O)c1ccccc1-n1cnc(CN)c1 (stereo not given) | -39.2% |
| Cl.O=C(CN1CCCC1)Nc1c2c(cc3c1CCC3)CCC2 | 40.53% |
| COc1ccc(-c2cc(C3CCCNC3)ccn2)cc1.Cl (stereo not given) | 13.34% |
| COc1ccc(CNCCn2c(C)nc3ccccc32)cc1O | -17.9% |
| Cc1cc(O)nc(C2CN(CCO)CCO2)n1 (stereo not given) | -14.9% |
| COCCNC(=O)Nc1ccc(C(=O)N2CCSCC2)cc1C | -6.31% |
| COCc1nc(CNc2cccc(-c3csc(C)n3)c2)cs1 | 38.18% |
| Cc1cc(C(F)F)nn1C(C)C(=O)NCc1nccn1C (stereo not given) | -1.635% |
| O=C1CCNc2cc3c(cc2CN1CC1CC1)OCO3 | -9.17% |
| CC[C@H](Nc1nc(C(C)C)nc2c1cnn2C)c1ccccc1 | 70.75% |
| Cc1cc(N2CCCC(c3[nH]ncc3Cc3ccccc3)C2)nc(N)n1 (stereo not given) | 13.81% |
| CN(C(=O)NC1CC1)C1CCN(c2ccc(Cl)cc2)CC1 | 17.37% |
| O=C(CCC(=O)N1CCC(OCc2cccnc2)CC1)c1ccccc1 | -10.19% |
| COCc1nc2cc(NCc3sc(C)nc3C)ccc2o1 | 97.37% |
| FC(F)(F)c1cc(C2CCCN(c3ncccn3)C2)n2ccnc2n1 (stereo not given) | 58.69% |

| SMILES | Percent Effect |
| --- | --- |
| CC(C)c1nnc(CN(C)Cc2ccccc2-c2ccccc2)o1 | 60.67% |
| O=C(NS(=O)(=O)c1cccnc1)C1CC(c2ccccc2)=NO1 (stereo not given) | 35.93% |
| CCc1ccc(O)c(C(=O)N2CCN(CC(=O)N(CC)CC)CC2)c1 | -14.81% |
| COC(=O)CNC(=O)CCCn1cnc2ccccc2c1=O | 3.303% |
| O=C(CC1CCCC1)NCCS(=O)(=O)N1CCN(c2ccccn2)CC1 | -6.415% |
| CC(OCC1CC1)C(=O)N1CCCN(Cc2nccn2C(C)C)CC1 (stereo not given) | 14.16% |
| Cc1cc(C(=O)N2CCN(c3nc4ccccc4s3)CC2)no1 | -60.39% |
| CCCc1cc(=O)[nH]c(-c2cccc(CN3CCCCCC3)c2)n1 | 11.6% |
| CN(C)CCn1c2c(ccc1=O)CC(NC(=O)c1ccsc1)CC2.O=C(O)C(F)(F)F (stereo not given) | -27.73% |
| CCc1cc(NC(=O)C(c2cccc(F)c2)N2CCOCC2)[nH]n1 (stereo not given) | -14.2% |
| O=C(NCCC1COc2ccccc2O1)c1ccc(-c2cc[nH]n2)nc1 (stereo not given) | 70.18% |
| COc1ccc(-n2cc(CCO)cn2)cc1C(N)=O | -5.342% |
| Cc1nc(C)n(CC2CN(CC(=O)NC3CCCC3)CCO2)n1 (stereo not given) | -1.047% |
| CCCC(O)CN1CC(C)(C)CN(C(=O)c2ccccc2)CC1=O (stereo not given) | 6.323% |
| Cc1cnn(CC2CCCN2CC(=O)Nc2cc(C(C)(C)C)no2)c1 (stereo not given) | 16.98% |
| Cc1noc(NC(=O)c2ccc(Br)s2)n1 | 105.7% |
| CC(C)CCN1C[C@H]2C[C@H](C(=O)Nc3cccnc3)[C@@H](C1)O2.O=C(O)C(F)(F)F.O=C(O)C(F)(F)F | 18.07% |
| CC(C)CC(=O)N1Cc2ccccc2CC1C(=O)Nc1nncs1 (stereo not given) | 29.19% |
| CN(CCc1nc2ccccc2c(=O)[nH]1)CCC(F)(F)F | 95.2% |
| Cc1cc(C)n(C2CN(Cc3nc4cc(Cl)ccc4n3C)C2)n1 | -28.71% |
| Cc1ccccc1OCCN1CCn2c(C)nnc2C1 | -10.78% |
| CC(=O)c1ccc(N2CCN(C(=O)c3cc(C(C)C)nn3C)CC2)cc1 | 16.14% |
| CC(C)C(=O)N1CC[C@H]2N(C)CC[C@@]2(C(=O)N2CCOCC2)CC1.O=C(O)C(F)(F)F | -25.99% |
| CNc1nc2c(s1)C(c1c(Cl)cccc1Cl)CC(=O)N2 (stereo not given) | 107.9% |
| Cc1ccccc1OC1CCN(CC(=O)Nc2cn(C)nc2C)CC1 | 69.1% |
